The entries come from a sample that favours hits as a whole.
ID4 SMM = binds human ID4 protein on microarray. P47928. small molecule microarray, Flag-ID4 binding, fluorescence F/B. calls only. actives 1.2% (n = 31,000); call rule not given here;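 further: a binder raises fluorescence above local background on the spot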
Target sequence (P47928 whole entry, looked up): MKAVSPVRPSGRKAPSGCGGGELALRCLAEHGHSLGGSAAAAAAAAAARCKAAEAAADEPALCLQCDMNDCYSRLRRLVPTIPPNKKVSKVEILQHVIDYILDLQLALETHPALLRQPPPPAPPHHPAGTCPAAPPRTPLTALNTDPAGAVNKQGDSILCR
An asterisk follows results filed as active; i = inactive; + = active, no number.

SMILES | ID4 SMM
CC1CCc2c(sc3ncn(CC(=O)Nc4c(C(C)C)cccc4C(C)C)c(=O)c23)C1 (stereo not given) | i
C[C@@H]1CN([C@@H](C)CO)C(=O)Cc2cc(NC(=O)Cn3cnnn3)ccc2O[C@@H]1CN(C)C(=O)Nc1ccc(F)cc1 | i
Cc1ccccc1-c1ccc2c(c1)O[C@@H](CN(C)C)[C@@H](C)CN([C@H](C)CO)S2(=O)=O | i
C[C@H]1CN([C@@H](C)CO)C(=O)c2cc(-c3cccc(C(=O)N(C)C)c3)cnc2O[C@H]1CN(C)C | i
CCC(Sc1nnnn1-c1ccccc1)C(=O)Nc1ccccc1OC (stereo not given) | i
COc1cccc(-c2cc(C(F)(F)F)n3nc(C(=O)Nc4cc(C)nn4-c4ccccc4)cc3n2)c1 | i
C[C@H](CO)N1C[C@H](C)[C@@H](CN(C)C)Oc2ncc(-c3ccncc3)cc2C1=O | i
O=C(Nc1ccccc1)N[C@H](Cc1ccccc1)Cn1cc(CN2C(=O)COC[C@H]2c2ccccc2)nn1 | +
O=C(O)CCSc1nc(-c2ccccc2)c(-c2ccccc2)[nH]1 | +
C[C@H]1CCCCO[C@@H](CN(C)C(=O)c2ccncc2)[C@@H](C)CN([C@@H](C)CO)C(=O)c2cc(NS(=O)(=O)c3ccccc3)ccc2O1 | +
CCc1cc(C(=O)OC)c(NC(=O)c2cc(-c3cccnc3)nc3ccc(Br)cc23)s1 | i
C[C@@H]1CN([C@@H](C)CO)C(=O)c2cc(C#Cc3ccncc3)cnc2O[C@H]1CN(C)C(=O)CN(C)C | +
CC1CC[C@@]2(OC1)O[C@H]1CC3C4CC=C5C[C@@H](O[C@@H]6O[C@H](CO)[C@@H](O)[C@H](O)[C@H]6O)CC[C@]5(C)C4CC[C@]3(C)[C@@]1(O)[C@@H]2C (stereo not given in full) | i
O=C(CCN1C(=O)c2ccccc2S1(=O)=O)Nc1cccc(Cl)c1Cl | i
Cc1cccc(OCC(=O)Nc2ccc(Cl)c(-c3nc4ccccc4s3)c2)c1 | i
N#Cc1c(NC(=O)Cn2cnc3sc(-c4ccccc4)cc3c2=O)sc2c1CCC2 | i
CCc1cc2c3c(c(=O)oc2cc1OCc1cc(C(=O)O)oc1C)CCCC3 | i
COc1ccc(CN(C)C[C@H]2Oc3ccc(NC(=O)Cc4cn(C)c5ccccc45)cc3CC(=O)N([C@@H](C)CO)C[C@@H]2C)cc1 | i
Cn1nnnc1SCC(=O)Nc1cccc(Cl)c1Cl | i
COc1ccccc1NC(=O)CSc1nc2ccccc2c(=O)n1-c1ccc(C)cc1 | i
C[C@@H]1CN([C@H](C)CO)C(=O)c2cc(C#Cc3ccccc3)cnc2O[C@H]1CN(C)C(=O)CN(C)C | i
COC(=O)c1ccccc1NC(=O)CSc1nnc(-c2ccccc2O)n1-c1ccccc1 | i
C[C@@H]1CN([C@H](C)CO)C(=O)Cc2cc(NS(=O)(=O)c3ccccc3)ccc2O[C@H]1CN(C)C(=O)Nc1ccccc1 | i
COC(=O)c1cccc(NC(=O)CSc2n[nH]c(-c3ccc(Cl)cc3)n2)c1 | i
Cc1ccc(-c2nn(C)c(=O)c3ccccc23)cc1S(=O)(=O)N1CCN(CCO)CC1 | +
SMILES | ID4 SMM
COCCOC(=O)N1C(=O)[C@@]2(c3cc(C#CC4(O)CCCCCC4)ccc31)[C@H](c1ccccc1OCCO)N1[C@H](c3ccccc3)[C@H](c3ccccc3)OC(=O)[C@H]1[C@@H]2C(=O)N1CCc2cc(OC)c(OC)cc2C1 | i
COc1cc(S(=O)(=O)n2nnc3ccccc32)c(OC)cc1Cl | +
COc1ccc2c(c1)C(O)(CC(=O)c1ccc3ccccc3c1)C(=O)N2 (stereo not given) | i
Cc1ccccc1OCC(=O)Nc1cccc(NC(=O)C(C)C)c1 | i
C[C@H]1CN([C@@H](C)CO)C(=O)Cc2cc(NS(=O)(=O)c3ccccc3)ccc2O[C@@H]1CN(C)C(=O)Nc1ccccc1 | i
CS(=O)(=O)N1CCN(C(=S)NCc2ccco2)CC1 | i
COc1ccc(-n2c(SCC(=O)Nc3ccccc3C(F)(F)F)nnc2-c2ccccc2)cc1 | i
O=C(CSc1nnc(-c2cccs2)n1-c1ccccc1)c1ccc(Br)cc1 | i
CN(C)CCCCNC(=O)[C@@H]1C[C@@H]2C(=O)NCC(=O)N2[C@@H]1c1ccc(O)cc1 | i
CCc1ccc(-c2cn3c4ccccc4nc3n2CCN2CCOCC2)cc1 | i
C[C@H](CO)N1C[C@H](C)[C@H](CN(C)Cc2cncnc2)Oc2cc(-c3ccncc3)ccc2S1(=O)=O | +
C[C@H](CO)N1C[C@H](C)[C@H](CN(C)S(=O)(=O)c2cccs2)OCCCC[C@H](C)Oc2ccc(NS(C)(=O)=O)cc2C1=O | i
COc1ccc(-n2c(SCC(=O)c3ccc(Cl)cc3)nnc2-c2ccccc2)cc1 | i
COc1cc(OC)cc(-c2nnc(SCc3cccc(C(=O)O)c3)o2)c1 | i
COc1ccc(CN(C)C[C@@H]2Oc3ccc(NC(=O)Nc4ccc(OC)cc4)cc3CC(=O)N([C@H](C)CO)C[C@@H]2C)cc1 | i
CNC[C@@H]1OCCCC[C@H](C)Oc2ccc(NS(=O)(=O)c3cn(C)cn3)cc2C(=O)N([C@@H](C)CO)C[C@@H]1C | +
Cc1noc(C)c1NC(=O)N(C)C[C@@H]1OCCCC[C@@H](C)Oc2ccc(NS(=O)(=O)c3cn(C)cn3)cc2C(=O)N([C@H](C)CO)C[C@H]1C | +
Cc1ccc(N(Cc2cc3ccccc3[nH]c2=O)C(=O)c2cccnc2)cc1 | i
Cc1cc(C)c(C#N)c(SCCS(=O)(=O)c2nc3ccccc3s2)n1 | i
Cc1ccc(C)c(C(Nc2ccccn2)c2ccc3ccc(C)nc3c2O)c1 (stereo not given) | i
Cc1noc(C)c1NC(=O)N(C)C[C@H]1OCCCC[C@@H](C)Oc2ccc(NS(=O)(=O)c3cccs3)cc2C(=O)N([C@H](C)CO)C[C@H]1C | +
O=C(CSc1nc2ccc([N+](=O)[O-])cc2[nH]1)Nc1cc(C(F)(F)F)cc(C(F)(F)F)c1 | i
O=C(CSc1ccc2ccccc2n1)Nc1ccnc2ccccc12 | i
CCn1c(SCC(=O)Nc2ccccc2F)nnc1-c1ccccc1 | i
Cc1cc(O)c(C)c2c1Oc1c(C)c(O)cc(C)c1C(=O)O2 | i
CC1(C)C/C(=N\O)c2c(nc(C(F)(F)F)c3[nH]c4ccccc4c23)C1 | i
C[C@H](CO)N1C[C@H](C)[C@H](CN(C)Cc2ccccc2)Oc2cc(/C=C/c3ccccc3)ccc2S1(=O)=O | i
COc1ccccc1NC(=O)C1CC(=O)n2c(nc3ccccc32)N1 (stereo not given) | i
Cc1cccc(C)c1NC(=O)CSc1nnnn1-c1ccc(I)cc1 | i

Screening results (PubChem)
